According to ChEMBL document CHEMBL3988442, “University of Dundee, Small-Polar-MMV Screening Library” (2021):
About 13,000 (27%) of roughly 48,000 compounds showed an effect of 50% or more. This is one part of the list.

System: Wolbachia pipientis
Test: Anti-Wolbachia Cell-Based Screen
Type: functional
Set-up: scale not given: in the data most compounds retested in dose-response had high values
Details: 5 µM

SMILES | Percent Effect [%]
CCO[C@@H]1CCN(c2ccc(C)nn2)[C@@H]1Cc1cnn(C)c1 | 109.6
Cc1ccc(CNC(=O)N2CCN(Cc3ccsc3)CC2)n1C | 2.843
CC(C)c1ccc(CNC(C)c2ccc(S(=O)(=O)N(C)C)cc2)cc1 (centres undefined) | 1.332
O=C(O)C(F)(F)F.O=C(O)C(F)(F)F.O=C(O)C(F)(F)F.c1cc(CN2C[C@@H]3OCCN(CCN4CCCC4)[C@@H]3C2)cs1 | -11.54
CCC(C)(NCC(=O)OC)c1nccs1 (centres undefined) | -7.626
COCCc1noc(-c2cn(Cc3ccccc3C)nn2)n1 | -12.89
COc1ccc(-c2cc(N)on2)cc1OC | 106.7
COc1c(NS(=O)(=O)c2ccc(F)c(C)c2)c(C)nn1C | 6.685
COc1ncnc2c1CCN(Cc1nccs1)CC2.O=C(O)C(F)(F)F | 2.06
CCn1cc(C2CCN(Cc3ccnc(N(C)C)c3)CC2)cn1 | -12.62
CC(C)n1cc(C(=O)NCCCc2csc(N)n2)cn1 | -8.171
Cc1nc(CN2CCC3(CCN(Cc4cnn(C)c4)CC3)C2=O)cs1.O=C(O)C(F)(F)F.O=C(O)C(F)(F)F | 102.9
Cn1cc(C(=O)N[C@@H]2CN(Cc3cccs3)[C@@H]3CCCO[C@@H]32)cn1.O=C(O)C(F)(F)F | -10.01
OC(COCc1ccco1)CSc1nnc2ccccn12 (centres undefined) | -3.086
CS(=O)(=O)N1CCC2(CCN(C(=O)c3cccs3)CC2)CC1 | 95.21
CC(C)N1CCc2[nH]nc(C(=O)N3CCCC3C)c2C1 (centres undefined) | -13.09
Cc1nc(CN2CCCC(N(C)Cc3nnsc3Cl)C2)no1 (centres undefined) | -2.376
O=C(CCCNc1ncccn1)N1CCCC(n2cccn2)C1 (centres undefined) | 2.216
Cn1cncc1-c1nnc([C@H]2CCN(Cc3ncc[nH]3)C2)o1 | -1.708
Cc1cc(=O)[nH]c(-n2nc(C)c(CCC(=O)NCC(C)C)c2C)n1 | 133.4
Cc1ccc(-c2nc(C3CCN(C(=O)c4ccnn4C)CC3)no2)cn1 | 110.8
O=C(CC1CC1)N[C@@H]1CN(Cc2ccc(F)cc2)C[C@@H]2CCCO[C@@H]21.O=C(O)C(F)(F)F | -7.276
Cc1cnn(Cc2cc(F)ccc2F)c1NC(=O)CNC(=O)C1CC1 | -28.4
COCC(C)N(C)C(=O)NC1CCN(S(C)(=O)=O)CC1 (centres undefined) | 2.159
O=C(CN1CCCS1(=O)=O)Nc1cccc(COC2CCCCC2)c1 | 13.44
CCN1CC[C@@]2(C(=O)N3CCCC3)CCN(S(C)(=O)=O)CC[C@@H]12.O=C(O)C(F)(F)F | -22.27

SMILES | Percent Effect [%]
Cn1ccc2c(C(=O)N3CCC4(CCOC4)C3)cccc21 (centres undefined) | -11.85
O=C1CC[C@H]2CN(c3ncc(F)cn3)CC[C@H]2N1CCc1ccccc1 | -8.563
Cc1cnn(CC2CN(Cc3ccc(C(N)=O)cc3)CCO2)c1 (centres undefined) | 85.4
CN1N=C(C(=O)N2CCCC(CCc3ccccc3F)C2)CCC1=O (centres undefined) | -18.53
CC(C)[C@@H]1CN(Cc2ccccc2C#N)C[C@H]1NC(=O)N(C)C | 4.058
CN1CCN(C2CCN(CCOc3ccc(Cl)cc3)CC2)C1=O | 110.5
O=C(c1nc2c(s1)CCCN2C(=O)C1CC1)N1CCCC1 | 12.54
O=C(Nc1ccccc1CCO)c1cccc(CN2CC[C@H](O)C2)c1 | -8.564
COc1cccc(COC(C)C(=O)N(C)Cc2nnc3n2CCC3)c1 (centres undefined) | -2.392
NC(=O)N1CCCC(c2nc(-c3cccnn3)no2)C1 (centres undefined) | -17.63
Cc1cc(=O)n2nc(Oc3ccc(C#N)cc3Cl)sc2n1 | 80.29
CC(O)C1CCN(C(=O)CCOc2ccccc2F)CC1 (centres undefined) | 86.99
CC(C)(C)n1ncc2c(=O)n(CC(=O)NCc3ccco3)cnc21 | 3.142
Cn1ccc(C(=O)NC2CCC23CCN(Cc2cccnc2)CC3)c1.O=C(O)C(F)(F)F.O=C(O)C(F)(F)F (centres undefined) | 0.1855
CN1C(=O)CCN(C(=O)C2CCCCC2)c2ccccc21 | -31.28
Nc1c(N2CCCC2)ncnc1N1CCOCC1 | 108.5
Cc1ccc(-c2noc(CN3CCC(c4ccn[nH]4)CC3)n2)cc1 | -38.16
CN(CCS(C)(=O)=O)C1CCCN(Cc2noc(C3CC3)n2)C1 (centres undefined) | 107.2
Cc1nc2c(c(=O)[nH]1)CCN(Cc1ccc3c(c1)CCCN3C)C2 | 94.44
O=C(c1cc(-c2cccs2)nc2ccccc12)N1CCN(CCO)CC1 | 26.12
Cc1noc(C)c1CN1CCC2(CC1)CN(c1ccccn1)CCO2.O=C(O)C(F)(F)F.O=C(O)C(F)(F)F | -6.126
O=C(NC[C@H]1OC[C@@H]2CN(Cc3ccco3)CC[C@@H]21)c1cccnc1.O=C(O)C(F)(F)F.O=C(O)C(F)(F)F | 98.92
O=C1NCCN1C1CCN(c2ccnc(-c3ccccc3)n2)CC1 | 10.01
Cc1ccc(CCNC(=O)NCCCC(N)=O)c(C)c1 | -5.264
O=C(O)C(F)(F)F.c1ccc2c(c1)N(CC1CCOC1)CC21CCN(c2cnccn2)CC1 (centres undefined) | 103.7
COc1cccc(CN2CCCC2c2ccc[nH]2)c1 (centres undefined) | 13.97

SMILES | Percent Effect [%]
O=C(N1CCOCC1)N1C(CN2CCOCC2)[C@]2(O)CC[C@H]1CC2 (some centres undefined) | 118.3
Cc1cnc(N2CC[C@H]3[C@@H]2CCC(=O)N3c2cccnc2)nc1.O=C(O)C(F)(F)F.O=C(O)C(F)(F)F | -6.762
CC(C)(O)CN1CCN(C(=O)C2CSc3ccccc3O2)CC1 (centres undefined) | -0.7844
CN(C)c1cnn(CC(=O)N2CCCCCC2)c(=O)c1 | 2.501
OC[C@H]1CCCN1c1nccc(-c2cncnc2C2CCCCC2)n1 | 101.1
COc1ncccc1C(=O)NC1(c2cccc(F)c2)CCOCC1 | 0.9313
COCC1CCN(CCCc2cn[nH]c2)CC1 | 0.277
CC(C)(C)C(=O)NCC(=O)NCC1CCCS1 (centres undefined) | -13.47
COCC(=O)N1CCN(c2cc(-n3cccc3)nc(C)n2)CC1 | -19
CCn1ncc2c1C(COC)N(C(=O)Cc1cccs1)CC2 (centres undefined) | 110.7
CC(C)N(C)Cc1cnc2n1CCN(S(=O)(=O)c1ccccc1)C2.O=C(O)C(F)(F)F | 114.3
Cc1ccc(CC(=O)N2Cc3nccn3CC(CN(C)C)C2)cc1.O=C(O)C(F)(F)F (centres undefined) | 14
COc1ccccc1C1CNC(=O)c2nc(-c3cn(C)nc3C)[nH]c2C1 (centres undefined) | -4.665
Cc1nccn1CCC1CCCCN1Cc1cnc(N(C)C)nc1 (centres undefined) | -18.73
CC(C)[C@@H]1CN(C(=O)CCc2ccc(F)cc2)C[C@H]1C(=O)O | -26.1
CC(C)n1cnnc1CCNCc1cn(CCC(N)=O)c2ccccc12 | -8.335
CC(C)(C)NC(=O)Cn1nc(C2CC2)cc(C(F)(F)F)c1=O | -6.94
Cc1ccc(S(=O)(=O)Cc2noc([C@@H]3C[C@@H](O)CN3C(C)C)n2)cc1 | -1.954
Cc1cccc(N2CC[C@@H]3[C@@H](CO[C@H]3CNS(C)(=O)=O)C2)n1 | -14.44
Fc1cccc(N2CCOC3(CCCN(c4cnccn4)C3)C2)c1 (centres undefined) | 11.27
O=C(COCc1ccccc1)Nc1ccccn1 | -24.26
COCCCNC(=O)COc1ccccc1C(F)(F)F | 10.69
CC(C)n1ccc(C(=O)N2CCCC(n3cncn3)C2)n1 (centres undefined) | 105.9
CC(C)c1cc(NCC2(Cn3cccn3)CC2)n2nccc2n1 | -2.27
CN(Cc1ccccc1)CC(C)(C)NC(=O)c1cnns1 | -3.698
Cn1cc(C(=O)CC2CCCN2C(=O)c2c[nH]c3ccccc23)cn1 (centres undefined) | 107.8

SMILES | Percent Effect [%]
CN1CCN(C(=O)c2csnn2)c2ccccc21 | 10.7
O=C(Nc1ccccc1)[C@H]1O[C@H](CCN2CCNCC2)CC[C@@H]1O | 1.571
Cc1nc(CN(Cc2ccccc2)C2CCS(=O)(=O)C2)oc1C (centres undefined) | 1.056
Cc1[nH]c2ccccc2c1-c1ccnc(NCCN2CCOCC2)n1 | 0.04004
Cc1cc(CNC(=O)c2cn(CCC3CCCCN3)nn2)on1 (centres undefined) | -16.72
CC(C)(NCC(=O)NCCC#N)c1ccc2c(c1)OCCO2 | 4.777
O=C(NCC1CCOCC1)[C@H]1C[C@@H]2CCN(c3nncs3)C[C@@H]2O1.O=C(O)C(F)(F)F | 99.44
CCN(CC)Cc1cc(C(=O)N2CC(C)(C)[C@@](C)(O)C2)c(C)o1 | -3.4
COC1CCC(N(C)c2ccnc(N(C)C)n2)CC1 (centres undefined) | 2.902
CC(C)N1CCCC2(CCN(Cc3noc(C4CCCC4)n3)C2)C1=O (centres undefined) | 17.18
CCc1cnc(CNc2ccc(C(=O)N3CCCC(C)C3)cc2C)o1 (centres undefined) | 0.007999
CC1COCCN1Cc1nc(-c2cccc(Br)c2)no1 (centres undefined) | 7.569
CC(C)=CCN1C[C@H]2CC[C@@H]1CN(C(=O)Cn1c(C)cc(C)nc1=O)C2 | -7.163
Cc1ccc(C2CCCCCN2Cc2cn(C)nc2C)cc1 (centres undefined) | 6.787
O=C(NCC1CCCN(C(=O)NCCc2ccccc2)C1)c1ccco1 (centres undefined) | -12.18
CN1CC2(CNCCN(C(=O)Nc3ccccc3)C2)CC1=O.O=C(O)C(F)(F)F (centres undefined) | -22.36
Cc1ccn(CCNc2ncnc3c2CCN(Cc2ncc[nH]2)CC3)n1 | 5.519
COc1cc(CNC(=O)C2CC(=O)N(C(C)C)C2)ccn1 (centres undefined) | -0.8085
CCC(CC)C(O)CNC(=O)Nc1cc(C)nn1C (centres undefined) | 91.79
N#Cc1ccccc1CN1CCC(CN2CCOCC2)C1 (centres undefined) | 95.83
CCN1CC(C(=O)NC(C)(C)C(=O)OC)CC1=O (centres undefined) | 77.38
CC(C)(C)c1nnc(CN2CCN(S(C)(=O)=O)CC2)o1 | 12.09
O=C1N(c2ccsc2)CCC12CCCN(c1ccccn1)C2 (centres undefined) | 116.3
O=C(CC1CN(Cc2ccccc2)CCO1)Nc1ccccc1F (centres undefined) | -6.692
Cc1nc(C(C)(C)NC(=O)Nc2ccccc2)no1 | -20.84
CC1(C(=O)N2CCOCC2)CN(Cc2ncc[nH]2)CCO1 (centres undefined) | 90.74
